The record followed here is PubChem BioAssay AID1671463 (Sanford-Burnham Center for Chemical Genomics, 2021).

Each structure is given as a SMILES string. The campaign covered roughly 370,000 compounds. About 520 (0.14%) were called active. The sample as a whole holds a higher share of actives than the screen did. Unmarked numbers belong to inactive results. Cut-off read from the data, not from the text of the source: active = activation above about 40%; inactive = the rest.

The target of this assay is Atrial natriuretic peptide receptor 1 (Homo sapiens) (UniProt P16066). As to the kind of experiment: GC-A stimulated cGMP production enhancers – HEK293 GC-A cells, cGMP TR-FRET, EC30 ANP, primary screen (AID 1671463). As to conditions: at 10 µM, stronger effect = higher value; 0% at EC30 ANP, 100% saturating ANP unless noted.
Chain of Atrial natriuretic peptide receptor 1 (Homo sapiens) (P16066 whole entry, looked up): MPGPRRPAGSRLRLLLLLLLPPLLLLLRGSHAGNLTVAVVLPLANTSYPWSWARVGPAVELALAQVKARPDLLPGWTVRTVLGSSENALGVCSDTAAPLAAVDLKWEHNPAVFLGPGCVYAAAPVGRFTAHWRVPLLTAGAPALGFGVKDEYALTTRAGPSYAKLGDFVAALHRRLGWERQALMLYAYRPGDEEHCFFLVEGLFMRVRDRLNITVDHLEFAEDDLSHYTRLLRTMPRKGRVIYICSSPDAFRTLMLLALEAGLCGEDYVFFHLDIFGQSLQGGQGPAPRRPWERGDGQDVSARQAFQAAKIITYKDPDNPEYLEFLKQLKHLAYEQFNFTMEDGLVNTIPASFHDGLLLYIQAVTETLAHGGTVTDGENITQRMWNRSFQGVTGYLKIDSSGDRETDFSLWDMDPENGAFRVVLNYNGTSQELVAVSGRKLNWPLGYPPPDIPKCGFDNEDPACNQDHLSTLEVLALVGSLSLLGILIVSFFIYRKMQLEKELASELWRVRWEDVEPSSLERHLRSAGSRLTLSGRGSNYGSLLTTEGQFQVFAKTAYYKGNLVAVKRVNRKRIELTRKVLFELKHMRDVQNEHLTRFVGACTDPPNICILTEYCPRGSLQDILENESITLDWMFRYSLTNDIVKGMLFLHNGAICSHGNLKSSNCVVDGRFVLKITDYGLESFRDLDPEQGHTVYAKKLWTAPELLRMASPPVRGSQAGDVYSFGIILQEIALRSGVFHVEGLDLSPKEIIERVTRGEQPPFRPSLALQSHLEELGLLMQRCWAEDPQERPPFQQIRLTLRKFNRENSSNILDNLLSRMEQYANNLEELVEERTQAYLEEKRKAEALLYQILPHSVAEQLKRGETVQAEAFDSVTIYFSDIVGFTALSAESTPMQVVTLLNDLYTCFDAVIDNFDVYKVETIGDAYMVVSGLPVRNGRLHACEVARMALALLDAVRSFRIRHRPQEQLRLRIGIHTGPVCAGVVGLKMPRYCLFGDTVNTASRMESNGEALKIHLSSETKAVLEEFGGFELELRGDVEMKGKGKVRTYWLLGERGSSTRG
Turning to `O=C1NC(=O)N(Cc2ccco2)C(=O)/C1=C\c1ccc(-c2ccc(F)cc2)o1`, the activation was 48.8% [setting not given] (active).

As for `CO[C@H]([C@H](C)/C=C/N(C)C=O)[C@@H](C)C(=O)CC[C@H](C)[C@H](O)[C@H](C)[C@H]1OC(=O)/C=C/C(C)=C/[C@H](O)[C@H](OC)C[C@@H]2C=CC[C@@H](C[C@H](OC)[C@@]3(CO3)[C@@H](OC)C[C@@H](OC)[C@@H]1C)O2`, the activation is -33.1%.

As for `COC(=O)C1=C(c2cc3ccccc3o2)C[C@@H]2CC[C@H]1N2C(=O)NC1CCCCC1`, the activation is -7.28%.

For the compound `COP(=O)(Sc1ccccc1)C(Cc1ccccc1)NC(=O)OCc1ccccc1` (stereo not given), the activation is -3.05%.

As for `Cc1cc(N2CCNC[C@@H]2C)ccc1N1CC[C@H](O)C1`, the activation was -0.67%.

Regarding `COc1ccc2c(c1)[C@@]13CCCCC1[C@@H](C2)NCC3` (stereo not given in full), the activation is 2.3% [setting not given].

For `Cc1ccccc1CCC[C@@H](CC1CCCCC1)CN(C)C(=O)Oc1ccccc1`, the activation is 2.21%.

As for `Nc1ccc([N+](=O)[O-])cc1`, the activation is 1.78%.

In the case of `Cc1cccc(N2C(=O)NC(=O)/C(=C\c3cnn(-c4ccccc4)c3)C2=O)c1`, the activation is 54.5% [setting not given] (active).

As for `CCOC(=O)CC1=C(C(=O)OCC)C2(C(=O)N1)C(C(=O)OC)=C(N)Oc1ccccc12` (stereo not given), the activation is -13.7% [setting not given].
